Results reported in PubChem BioAssay AID485346 (Sanford-Burnham Center for Chemical Genomics, 2010).
The whole screen tested about 330,000 compounds, of which about 10,000 (3%) were called active. The sample holds actives, similar compounds and a random draw of the others, so the mix is not that of the screen. A number with no mark means an inactive call.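 The calls were made as follows: active = inhibition of at least 50% at 8 µM in the primary screen; inactive = the rest.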

The molecules below were run against Protein Mdm4 (Homo sapiens) + E3 ubiquitin-protein ligase Mdm2 (Homo sapiens) (UniProt O15151+Q00987) (assay: disruptors of Mdm2/MdmX RING complex – cell-based, luminescence, split luciferase, SaOS-2, uHTS, primary screen (AID 485346)). Conditions: SaOS-2 split-luciferase Mdm2/MdmX complementation, at 8 µM, stronger effect = higher value.
Sequence of Protein Mdm4 (Homo sapiens) + E3 ubiquitin-protein ligase Mdm2 (Homo sapiens) (O15151 whole entry, looked up): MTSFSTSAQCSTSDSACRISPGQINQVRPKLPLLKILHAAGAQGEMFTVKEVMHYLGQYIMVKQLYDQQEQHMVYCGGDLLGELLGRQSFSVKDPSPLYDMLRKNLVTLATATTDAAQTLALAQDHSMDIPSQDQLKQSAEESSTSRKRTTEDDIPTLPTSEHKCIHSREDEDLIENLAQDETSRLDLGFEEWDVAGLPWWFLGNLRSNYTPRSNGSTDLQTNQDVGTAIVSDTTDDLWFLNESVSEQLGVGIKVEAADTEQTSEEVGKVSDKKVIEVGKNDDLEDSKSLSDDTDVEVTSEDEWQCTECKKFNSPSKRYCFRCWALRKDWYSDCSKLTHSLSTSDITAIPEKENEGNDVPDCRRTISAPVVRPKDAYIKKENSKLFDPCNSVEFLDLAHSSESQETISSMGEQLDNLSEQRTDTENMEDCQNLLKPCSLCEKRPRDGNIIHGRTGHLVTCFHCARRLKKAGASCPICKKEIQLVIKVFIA
Sequence of Protein Mdm4 (Homo sapiens) + E3 ubiquitin-protein ligase Mdm2 (Homo sapiens) (Q00987 whole entry, looked up): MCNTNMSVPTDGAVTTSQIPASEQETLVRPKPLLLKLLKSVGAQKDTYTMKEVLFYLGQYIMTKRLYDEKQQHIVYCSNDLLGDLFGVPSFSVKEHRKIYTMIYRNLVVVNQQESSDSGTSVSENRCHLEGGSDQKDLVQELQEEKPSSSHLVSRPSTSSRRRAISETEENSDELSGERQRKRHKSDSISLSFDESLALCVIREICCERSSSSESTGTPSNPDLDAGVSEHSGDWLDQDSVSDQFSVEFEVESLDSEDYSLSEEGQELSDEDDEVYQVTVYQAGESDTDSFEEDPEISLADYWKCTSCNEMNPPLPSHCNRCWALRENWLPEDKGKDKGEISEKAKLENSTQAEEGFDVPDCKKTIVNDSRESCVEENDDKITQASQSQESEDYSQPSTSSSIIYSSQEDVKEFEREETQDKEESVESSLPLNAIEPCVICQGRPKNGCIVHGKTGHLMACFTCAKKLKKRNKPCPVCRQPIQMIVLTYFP
COc1ccc(C2=NN(C(=O)c3ccccc3C(=O)O)C(c3ccccc3O)C2)cc1 (stereo not given) gave an inhibition of -30.7%.
For CN1CCN(C2Cc3ccc(Cl)cc3Sc3ccc(F)cc32)CC1 (stereo not given), the inhibition was 54.3% (active).
C=CC[C@H](CC(=O)N(CCO)Cc1ccccc1)C(=O)N[C@@H](COC(=O)[C@@H](CC=C)Cc1ccc(F)cc1)Cc1ccccc1 was tested, and the inhibition was 67.8% (active).
Molecule COc1ccc(CNC(=O)c2cc3c(=O)n4ccccc4nc3n(CC3CCCO3)c2=N)cc1 (stereo not given) has an inhibition of 22.4%.
Molecule Cc1c(Cl)cccc1NC(=S)NCC(O)c1ccccc1 (stereo not given) has an inhibition of -14.3%.
For Cc1ccc(-n2ncc3c2CCCC3NC(=O)c2cnccn2)cc1C (stereo not given), the inhibition was 9.66%.
O=C(NCC1CCCO1)c1ccc2ccccc2n1 (stereo not given) was tested, and the inhibition was -19.2%.
Molecule Cc1cc(C)c(C#N)c(SCC(=O)N(CC(C)C)C2CCS(=O)(=O)C2)n1 (stereo not given) has an inhibition of 18%.
For O=C(/C=C/c1ccc(Cl)c([N+](=O)[O-])c1)c1cccnc1, the inhibition was 84.3% (active).
In the case of CC(=O)Nc1ccc(NC(=O)C(C)OC(=O)c2ccccc2C(=O)c2ccc(Cl)c([N+](=O)[O-])c2)cc1 (stereo not given), the inhibition is reported as 98.6% (active).
Molecule Cc1ccc(CNC(=O)C2CCN(S(=O)(=O)c3ccc4nc5c(c(C(=O)O)c4c3)CC(C)CC5)CC2)cc1 (stereo not given) has an inhibition of 6.94%.
For C=CCn1c(-c2ccc(Cl)cc2)ccc(C#N)c1=O, the inhibition was 1.15%.
For CCn1cc(CN2CCC(C(=O)Nc3cccc(-c4cccc(Cl)c4)c3)CC2)cn1, the inhibition was 73% (active).
CCOC(=O)c1c(-c2cccc(C)c2)csc1NC(=O)c1c(-c2ccccc2)noc1C was tested, and the inhibition was 94.3% (active).
Oc1c(CN2CCCC2)cc(COCc2ccccc2)c2cccnc12 was tested, and the inhibition was 75.7% (active).
With Cn1nc(C(=O)OCC(=O)N(Cc2ccccc2)C(C)(C)C)c2ccccc2c1=O the inhibition was 14.1%.
O=S(=O)(Nc1cc(Cl)ccc1N1CCOCC1)c1ccccc1Cl showed an inhibition of 1.14%.
COc1cccc(NC(=O)[C@H](Cc2c[nH]c3ccccc23)NC(=O)[C@@H]2Cc3ccccc3CN2)c1 was tested, and the inhibition was 94.4% (active).
With O=C(CCNc1n[nH]c(=O)[nH]c1=O)N/N=C\c1ccc(Br)cc1 the inhibition was 9.18%.
Work on CCOc1ccccc1C(=O)NC1CC2CCCC(C1)N2Cc1ccccc1 (stereo not given) yielded an inhibition of -3.94%.
With CCC1(C)NC(=O)N(CC(=O)N2CCN(c3cccc(Cl)c3)CC2)C1=O (stereo not given) the inhibition was 13.3%.
Nn1cnnc1N/N=C/c1cc([N+](=O)[O-])c(Cl)cc1Cl showed an inhibition of -3.78%.
Work on C=CCC[C@@H](Cc1ccc(F)cc1)C(=O)OC[C@@H](C)NC(=O)[C@H](CC=C)CC(=O)N(CCO)Cc1ccccc1 yielded an inhibition of 24%.
Work on Cc1ccc2nc3c(cc(C(=O)NCCc4ccccc4)c(=N)n3CC3CCCO3)c(=O)n2c1 (stereo not given) yielded an inhibition of 27.8%.
With COC(=O)c1cc(OCC(=O)NC2CCCc3ccccc32)cc(C(=O)OC)c1 (stereo not given) the inhibition was 1.41%.
In the case of O=C(NC1Cc2ccccc2C1)c1cc(COc2cccc(C(F)(F)F)c2)on1, the inhibition is reported as 26.2%.
In the case of CCN(CCCNC(=O)C1CCN(S(=O)(=O)c2cnc[nH]2)CC1)c1ccccc1, the inhibition is reported as 37.3%.
With O=C1c2ccccc2C(=O)N1CCC(c1ccccc1)c1ccco1 (stereo not given) the inhibition was -4.99%.
With CCOc1cc(/C=C/c2nc3ccccc3c(=O)[nH]2)cc(Br)c1OC the inhibition was 69.3% (active).
Molecule O=C(COC(=O)Cn1[nH]c(=O)c2ccccc2c1=O)Nc1c(Cl)cccc1C(F)(F)F has an inhibition of -4.75%.
Molecule Cc1ccc(NC(=O)c2nc[nH]c2C(=O)N[C@@H](CCCCNC(=O)OC(C)(C)C)C(=O)OC(C)(C)C)cc1 has an inhibition of 31.7%.
With CC[C@@H]1CCCCc2ccccc2[C@@H](C(=O)C[C@H](O)CC(C)=O)OC1=O the inhibition was 33%.
Work on Cc1nc(-c2ccc(Cl)cc2)sc1C1(C)CC(c2ccc(Br)cc2)=NO1 (stereo not given) yielded an inhibition of 4.57%.
CCCCCCSc1ccc([C@@H]2[C@H]3C(=O)N(CC)C(=O)[C@H]3[C@]3(C(=O)OC)CCCCN23)cc1 gave an inhibition of 29.8%.
For COc1ccc(C(=O)NC2CCCc3c2cnn3-c2cccc(C)c2C)c(OC)n1 (stereo not given), the inhibition was 97.7% (active).
With Cc1cc(=O)cc(C)n1-c1ccc(Cl)c(Cl)c1 the inhibition was 15.1%.
Work on COc1cc2c(cc1OC)CN(C(=O)c1cc(S(=O)(=O)N3CCCCC3)ccc1Cl)CC2 yielded an inhibition of 20.3%.
Molecule O=C(c1ccc[nH]c1=S)N1CCN(S(=O)(=O)c2ccc(Br)cc2Cl)CC1 has an inhibition of 2.6%.
With CN(C)c1ccc2c(=O)[nH][nH]c(=O)c2c1 the inhibition was 4.05%.
For Cc1nc2nc(C)c(CCC(=O)N3CCN(c4ccccc4)CC3)c(C)n2n1, the inhibition was 7.55%.
Work on COc1ccc(C(=O)NN(C)c2nc(-c3ccccc3)cc(C)c2S(C)(=O)=O)cc1 yielded an inhibition of 2.68%.
Molecule Cc1cc(C)nc(N2CCC(C(=O)Nc3ccc4c(c3)OCCO4)CC2)n1 has an inhibition of 15.6%.
Molecule CCn1nc(C)c(CN2CCN(Cc3ccc(OC)c(C)c3C)C(CCO)C2)c1C (stereo not given) has an inhibition of 10.8%.
Molecule OC(CN=c1sc2ccccc2n1CC(O)COc1ccccc1)COc1ccccc1 (stereo not given) has an inhibition of 33.4%.
O=c1oc2ccccc2c(CNc2ccccc2)c1[N+](=O)[O-] showed an inhibition of 7.52%.
For CCC(C)NC(=O)c1nn(C)c(=O)c2ccccc12 (stereo not given), the inhibition was 0.304%.
CCN1C(=O)N[C@@H](c2ccccc2)C(C(=O)OC)=C1C showed an inhibition of 6.41%.
CCc1ccccc1NC(=O)c1ccc2snnc2c1 gave an inhibition of 25.3%.
O=C(N[C@@H](Cc1c[nH]c2ccccc12)C(=O)O)OCC1c2ccccc2-c2ccccc21 was tested, and the inhibition was -20.2%.
For CCN1C(=O)[C@@H]2[C@@H](c3ccc(-c4ccc(OC)cc4)c(OC)c3)N3CCC[C@@]3(C(=O)OC)[C@@H]2C1=O, the inhibition was 28.1%.
O=C(CCc1nnc(Cc2ccc3c(c2)OCO3)o1)NCCc1ccccc1Cl was tested, and the inhibition was 6%.
O=C(NCCCN1CCOCC1)c1ccc2c(c1)N(Cc1cccc(F)c1)C(=O)c1ccccc1S2 was tested, and the inhibition was 13.8%.
CC(=O)Nc1ccc(NS(=O)(=O)c2ccc3c(c2)NC(=O)CC(=O)N3)cc1 gave an inhibition of 9.58%.
O=C(COC(=O)c1ccncc1)Nc1ccc2c(c1)OCO2 gave an inhibition of -1.34%.
O=C(Cc1ccccc1)N1N=C(c2ccncc2)CC1(O)C(F)(F)F (stereo not given) gave an inhibition of 13.3%.
In the case of COc1cc2c(cc1OC)CN(C(=O)c1ccc(S(=O)(=O)N3CCCCCC3)cc1)CC2, the inhibition is reported as 11%.
Cc1noc(C)c1CCC(=O)N1CCCC(CO)(Cc2ccccc2)C1 (stereo not given) was tested, and the inhibition was -31.3%.
Cc1ccc(CNC(=O)c2ccc(CS(=O)Cc3cccc(Cl)c3)o2)cc1 (stereo not given) gave an inhibition of -2.29%.
Molecule CCOC(=O)c1ccc(NC(=O)c2c(N)n(C)c(=O)[nH]c2=O)cc1 has an inhibition of 5.07%.
With CC(Nc1nc(N2CCCC2)nc2ccccc12)c1ccccc1 (stereo not given) the inhibition was 70.8% (active).
For NC(N)=N/N=C/c1ccc(OCc2ccc(Cl)cc2Cl)cc1, the inhibition was 97.6% (active).
Molecule Cc1cccc(NC(=O)c2cccc(S(=O)(=O)N3CCCC3)c2)n1 has an inhibition of -8.96%.
Molecule Cc1noc(C)c1S(=O)(=O)N(C)C[C@H]1Oc2c(NC(=O)Nc3ccc4c(c3)OCO4)cccc2C(=O)N([C@H](C)CO)C[C@@H]1C has an inhibition of 23.1%.
With CCOC(=O)c1ccc(NC(=O)c2c(NCc3ccccc3)[nH]c(=O)[nH]c2=O)cc1 the inhibition was 73.2% (active).
In the case of COc1ccc(Cl)cc1C(=O)Nc1ccc(N(C)C(C)=O)cc1, the inhibition is reported as 1.34%.
Work on COc1cc(C(C)=O)ccc1OC(C)C(=O)Nc1ccc(S(=O)(=O)N2CCCC2)cc1 (stereo not given) yielded an inhibition of 9.67%.
With COc1ccc2sc(-c3ccc(S(C)(=O)=O)cc3)c(-c3ccc(C(N)=O)cc3)c2c1 the inhibition was 12%.
CCc1ccc(-c2cc3c(=O)n(CC(=O)NCCCN4CCN(Cc5ccccc5)CC4)nc(C)n3n2)cc1 was tested, and the inhibition was 97.4% (active).
For CC(=O)NC1CCN(CC(=O)Nc2nccs2)CC1, the inhibition was 10.5%.
For CCN1CCN(c2ccc(S(=O)(=O)N3CCCCC3)cc2NC(=O)Cc2c(Cl)cccc2Cl)CC1, the inhibition was 65.1% (active).
Cc1ccc(-n2nc(C)c(/C=N/NC(=O)c3cccs3)c2Cl)cc1 gave an inhibition of 3.87%.
Molecule CCOC(=O)C1C(c2ccc(OC)c(OC)c2)c2c([nH][nH]c2=O)CC1(C)O (stereo not given) has an inhibition of -7.74%.
CCc1ccc(NC(=O)N2CCc3ccccc3C2)cc1 was tested, and the inhibition was -51.8%.
CCN(CC(=O)NCCCN1CCOCC1)S(=O)(=O)c1cc(Cl)ccc1Cl showed an inhibition of 20.3%.
For CCOC(=O)CC1C(=O)NCCN1c1nc2c(C)cccn2c(=O)c1/C=C1\SC(=S)N(C(C)CC)C1=O (stereo not given), the inhibition was 59% (active).
In the case of O=C(Nc1ccncc1)Nc1ccc(F)cc1, the inhibition is reported as 14%.
Cc1ccc(CNC(=O)c2c(-c3ccccc3)noc2C)cc1 was tested, and the inhibition was -12.1%.
For O=C(Nc1ccc(Br)cc1)c1cccc(NC(=O)C2C3CC4OC(=O)C2C4C3)c1 (stereo not given), the inhibition was 8.16%.
For CC(C(=O)NC1CCCC1)N1CCN(S(=O)(=O)c2ccccc2Cl)CC1 (stereo not given), the inhibition was -17.2%.
COc1ccc(NC(=O)CN(C)C(=O)/C=C/c2cn(Cc3ccccc3)nc2-c2cccnc2)cc1 was tested, and the inhibition was 9.31%.
In the case of CC(C)=CC(=O)Nc1nnc(-c2ccc(F)cc2)s1, the inhibition is reported as 80% (active).
Molecule CC(OC(=O)c1ccc(-n2cnnn2)cc1)C(=O)NCc1ccccc1 (stereo not given) has an inhibition of 8.29%.
CN1CCC(N(C)S(=O)(=O)c2ccc(NC(=O)c3cccc(C#N)c3)cc2)CC1 showed an inhibition of -11.1%.
OC(COc1ccc(Br)cc1)CN1CCCC1 (stereo not given) gave an inhibition of 2.28%.
For COc1ccc(S(=O)(=O)N2CCC(C(=O)N3CCc4ccccc4C3)CC2)cc1OC, the inhibition was -18.3%.
For Cc1ccc(Cl)c(NC(=O)CN(C)CC(=O)Nc2ccc(F)c(F)c2F)c1Cl, the inhibition was -0.971%.
In the case of CCOc1ncccc1C(=O)Nc1ccc(S(=O)(=O)Nc2nc(C)cc(C)n2)cc1, the inhibition is reported as -16.7%.
With C/C(=N\Nc1ccc([N+](=O)[O-])cc1)c1ccc(-n2nncc2C(C)(C)C)cc1 the inhibition was 22.2%.
In the case of O=c1[nH]c(CCl)nc2cc(-c3ccc(Cl)cc3)sc12, the inhibition is reported as 80.8% (active).
In the case of CC1CC(C)CN(C(=O)CSc2ccsc2[N+](=O)[O-])C1 (stereo not given), the inhibition is reported as -7.54%.
